Assay results taken from PubChem BioAssay AID1022 (Emory University Molecular Libraries Screening Center, 2008).
In all, about 220,000 compounds went through this assay and about 3,300 (1.5%) were called active. Many of the other results were omitted from the sample, so actives are more common in it than they were. Values without a mark were called inactive.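 Rule for the calls: active = compounds that cut the protein-peptide binding signal by more than 50% relative to plate controls in a single-dose test; inactive = the rest.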

Biological target: Induced myeloid leukemia cell differentiation protein Mcl-1 (Homo sapiens) (UniProt Q07820)
Test: disruptors of Mcl-1 and Noxa BH3 peptide – biochemical, TR-FRET, 1536-well, primary screen (AID 1022);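 note: His-tagged Mcl-1 with rhodamine Noxa BH3 peptide and terbium anti-His antibody; 0% = Mcl-1 plus Noxa peptide wells and 100% = peptide-only wells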
Details: TR-FRET Mcl-1/Noxa peptide binding, 2 h; at 21.7 µM; stronger effect = higher value

Sequence of Induced myeloid leukemia cell differentiation protein Mcl-1 (Homo sapiens) (Q07820 whole entry, looked up): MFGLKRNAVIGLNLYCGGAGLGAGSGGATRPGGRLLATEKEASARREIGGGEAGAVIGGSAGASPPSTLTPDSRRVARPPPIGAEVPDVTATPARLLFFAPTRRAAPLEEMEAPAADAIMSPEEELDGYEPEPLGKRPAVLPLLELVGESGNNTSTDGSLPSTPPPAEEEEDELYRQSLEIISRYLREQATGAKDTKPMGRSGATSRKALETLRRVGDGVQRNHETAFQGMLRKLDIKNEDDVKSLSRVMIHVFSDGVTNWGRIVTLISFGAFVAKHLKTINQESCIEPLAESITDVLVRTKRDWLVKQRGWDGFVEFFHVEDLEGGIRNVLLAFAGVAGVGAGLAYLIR

SMILES	inhibition
COc1cc(/C=C(\C#N)C(=O)Nc2ccc3ccccc3c2)c([N+](=O)[O-])cc1OC	50.2%
Cc1ccc(OS(=O)(=O)c2ccc(-c3csc(C)n3)s2)c(C)c1	10.9%
COC(=O)c1ccc(S(=O)(=O)NCc2ccccc2)n1C	8.72%
COc1cc(C(CCN2CCN(c3ccccc3)CC2)c2c(OC)cc(OC)c3ccc(=O)oc23)cc(OC)c1OC (stereo not given)	12.8%
O=C(COC(=O)/C=C/c1ccc2c(c1)OCO2)NC1CCS(=O)(=O)C1 (stereo not given)	16%
O=C(Nc1ccc(S(=O)(=O)N2CCOCC2)cc1)c1ccc2ncsc2c1	15.9%
O=C(Cn1nnc(-c2ccccc2)n1)N/N=C/c1ccc(-c2ccc(Cl)cc2)o1	54.1% (active)
O=[N+]([O-])c1cc(Cl)cc(/C=N/NC(=S)Nc2cc(S(=O)(=O)N3CCOCC3)ccc2Cl)c1O	100% (active)
CC(=O)Nc1ccc(CC#N)cc1	-4.22%
O=C(CSc1ncn[nH]1)Nc1nc(-c2cccc([N+](=O)[O-])c2)cs1	0.73%
Nc1c(N(CCO)C(=O)C2CCCCC2)c(=O)[nH]c(=O)n1Cc1ccccc1	24.7%
Cc1ccc(-c2nn(-c3ccccc3)cc2/C=C/C(=O)Nc2cccc(S(N)(=O)=O)c2)cc1	7.42%
CCc1cc(C(=O)c2ccc(OC)cc2)c(NC(=O)CN2CCN(C)CC2)s1	0.41%
COc1ccc(-c2ccc(OC(=O)NC3CCS(=O)(=O)C3)cc2)cc1 (stereo not given)	-3.15%
Cc1nnc(SCC(=O)N/N=C/c2cn(-c3ccccc3)nc2-c2ccc(F)cc2)n1-c1ccccc1	-13.4%
Fc1ccccc1N=C1Nc2cccc3cccc1c23	16.1%
CCc1ccccc1N1C(=O)C2C3CC(=O)C(c4ccccc43)C2C1=O (stereo not given)	1.91%
COc1ccc(CCNC(=O)C(Sc2ccccn2)c2ccccc2)cc1OC (stereo not given)	-11.6%
COc1ccc(C(=O)C2CCCN(Cc3ccc4nonc4c3)C2)c(C)c1 (stereo not given)	0.59%
COc1ccc(Nc2nc(-c3ccccc3)cs2)cc1	13.3%
COc1ccc(C/C(N)=N/OC(=O)c2ccco2)cc1OC	64.8% (active)
COc1ccc(N2C(=O)c3ccccc3NC2c2ccc(OC)c(CN3CCOCC3)c2)cc1 (stereo not given)	7.79%
O=C(N/N=C/c1ccc([N+](=O)[O-])o1)c1cn(-c2ccccc2)nc1-c1ccc(F)cc1	65.5% (active)
CCC(CC)C(=O)Nc1ccc(S(=O)(=O)Nc2nccs2)cc1	-30.3%

SMILES	inhibition
Cc1nc(-c2ccc(Cl)cc2)sc1C(=O)CBr	61% (active)
N#Cc1c(C(F)(F)F)cc(-c2ccc(Cl)cc2)nc1SCC(=O)O	6.22%
O=C(CC(c1ccccc1)c1cc(Cl)ccc1O)NCCN1CCOCC1 (stereo not given)	-4.69%
Cc1ccc(/C=C(\C#N)C(=O)Nc2cccc3ncccc23)o1	65.7% (active)
O=C(CN1CCOCC1)N/N=C/c1ccc(-c2ccc(Br)cc2)o1	10.4%
O=C1CCCC(O)=C1N=Nc1ccc(S(=O)(=O)N2CCOCC2)cc1	23.9%
O=C1CC(Sc2ncn[nH]2)C(=O)N1c1ccccc1 (stereo not given)	54.4% (active)
CCn1c(-c2cc(OC)ccc2OC)csc1=Nc1c(C)n(C)n(-c2ccccc2)c1=O	10.7%
CCOC(=O)C1CCN(C(=O)Nc2cccc(OC)c2)CC1	-13.3%
Cc1ccc(/C=N/NC(=O)CN2CCN(Cc3ccccc3)CC2)s1	14.9%
Oc1c(C(c2ccccn2)N2CCOCC2)ccc2cccnc12 (stereo not given)	5.37%
O=c1oc2ccccc2cc1-c1csc(Nc2ccc(O)cc2)n1	101% (active)
Cc1nnc(SC(C(=O)c2ccccc2)c2ccccc2)[nH]c1=O (stereo not given)	-5.97%
CCN(CC)CCN(C(=O)c1ccc(N2C(=O)CCC2=O)cc1)c1nc2cc3c(cc2s1)OCO3	59.3% (active)
O=C(Nc1cccnc1)c1ccc(Cl)c([N+](=O)[O-])c1	14.2%
Cc1ccc2cc(/C=N/NC(=O)[C@@H]3CCCN3)c(Cl)nc2c1	5.95%
O=C(Nc1ccc(S(=O)(=O)Nc2nccs2)cc1)c1cc(-c2ccncc2)nc2ccccc12	89.7% (active)
O=C(N/N=C/c1ccc([N+](=O)[O-])o1)c1cccc(S(=O)(=O)N2CCOCC2)c1	5.84%
O=C(Nc1ccccc1)N1CCN(C2c3ccccc3-c3ccccc32)CC1	-0.05%
COc1ccc(/C=N/Nc2nc3ccccc3o2)cc1OC	-2.8%
O=C1CCCCC1C(=O)c1ccccc1 (stereo not given)	95% (active)
CCCCN1C(=O)/C(=C/C=C2/C=Cc3ccccc3N2CC)SC1=S	25.9%
O=C(CSc1nnc(Nc2ccccc2)s1)Nc1cccnc1Cl	9.43%
CCS(=O)(=O)C1=NSC2=NC(=O)/C(=C\c3cc(C)n(-c4cccc(OC)c4)c3C)C(=N)N21	37.6%

SMILES	inhibition
O=C(Nc1ccccc1)O/N=C1/CCCc2occc21	6.55%
CCc1nnc(NC(=O)c2cccc(S(=O)(=O)N(C)c3ccc(OC)cc3)c2)s1	10.9%
Cc1ccc(C(=O)NNC2=Nc3cc([N+](=O)[O-])ccc3OC2)cc1	8.97%
Oc1ccccc1N1CCN(C(=S)NCc2ccccc2)CC1	16.6%
CCOc1cc(/C=C(\C#N)c2nc(-c3cccs3)c(NC(C)=O)s2)ccc1O	24.5%
COC(=O)c1cccc(NS(C)(=O)=O)c1	-15.1%
CCN(CC)C(=O)c1ccc(O)c(OC)c1	4.61%
O=C(Nc1cccc(C(F)(F)F)c1)c1cnccn1	3.57%
O=C(CN1CCN(S(=O)(=O)/C=C/c2ccccc2)CC1)Nc1ccc(N2CCOCC2)cc1	9.11%
O=C(OCC1O[C@@H](OC(=O)c2cc(O)c(O)c(O)c2)[C@@H](OC(=O)c2cc(O)c(O)c(O)c2)[C@@H](OC(=O)c2cc(O)c(O)c(O)c2)[C@@H]1OC(=O)c1cc(O)c(O)c(O)c1)c1cc(O)c(O)c(O)c1 (stereo not given in full)	114% (active)
COC(=O)c1sc2[nH]c(=S)n(N)c(=O)c2c1C	52.1% (active)
COc1ccc(N2C(=O)CC(Sc3n[nH]c(-c4ccc(C)cc4)n3)C2=O)cc1 (stereo not given)	36%
CC(=O)NC(=S)Nc1ccc(NC(=O)c2cccnc2)cc1	1.75%
CCCN(CCC)CC(O)COc1ccccc1C(=O)Nc1ccccc1 (stereo not given)	2.75%
O=C(NCCc1ccccc1)Oc1ccc(Cl)cc1	7.49%
C/C(Cc1ccccc1)=N\NC(=O)CNC(=O)c1ccccc1Cl	-7.79%
O=C(O)c1ccc(NC(=O)c2cn(-c3ccccc3)nc2-c2ccc(Cl)cc2)cc1	17.5%
CC(=O)Nc1cccc([N+](=O)[O-])c1	-1.66%
Cc1cc(N2CCN(c3ccc(F)cc3)CC2)n2ncnc2n1	-1.64%
C#CCO[C@@H]1C[C@H](n2cnc3c(=O)[nH]c(NC(=O)C(C)C)nc32)O[C@@H]1CO	-275%
O=c1c(/C=N/O)coc2ccc(Cl)cc12	4.15%
CCOC(=O)C1(S(=O)(=O)c2ccccc2)CCN(Cc2ccccc2)CC1	10.4%
O=S(=O)(c1ccc(F)cc1)N1CC=C(c2ccccc2)CC1	-8.68%
Cc1ccc(C(=O)Cn2cc([N+](=O)[O-])nc2C)cc1	-26.9%

SMILES	inhibition
CCn1c(COc2ccccc2)nnc1SCC(=O)NCc1ccco1	-18.1%
CSC1=N/C(=C\c2ccc3c(c2)OCO3)C(=O)S1	5.49%
Cc1coc2c(O)cc3c(c12)OC1(N2CCCCC2)C(=O)NCCCC31 (stereo not given)	62.4% (active)
COc1ccc(CS(=O)/C(Cl)=C(/Cl)C(=O)Nc2ccc(OC)nc2)cc1 (stereo not given)	43.3%
COc1ccc(OCC(=O)Nc2ccc(N3CCC(C)CC3)cc2)cc1	5.22%
OCC1(Cc2ccccc2C(F)(F)F)CCN(Cc2ccncc2)CC1	13.3%
Cc1cc(=O)n2[nH]c(-c3sccc3-n3c(C)ccc3C)cc2n1	50.6% (active)
CC(NC(=S)NNS(=O)(=O)c1ccc(C(C)(C)C)cc1)c1ccccc1 (stereo not given)	-17.7%
COc1cc2c(cc1O)[C@H](Cc1ccc(Oc3cc(C[C@@H]4NCCc5cc(OC)c(O)cc54)ccc3O)cc1)NCC2	64.4% (active)
N#C/C(=C\N1CCOCC1)S(=O)(=O)c1ccc(Cl)cc1	-9.31%
O=C(Cn1cnc2cc([N+](=O)[O-])ccc2c1=O)NC(=O)NCc1ccccc1	53.5% (active)
Cc1ccc(NC(=O)/C(=C/c2ccc([N+](=O)[O-])cc2)NC(=O)c2ccccc2)cc1	3.04%
C=CCSC(CC)(CC)C(N)=O	-9.07%
O=C1NC[C@@H](Cc2ccc(O)cc2)N(CCc2cccc(F)c2)C1=O	6.16%
CN(C)c1ccc(/C=N/N(Cc2ccccc2)c2ccccc2)cc1	95.7% (active)
CCCSc1nc2c(c(=O)n(C)c(=O)n2C)n1Cc1ccc(C)cc1	-4.96%
COc1cc(/C=N/Nc2nc3ccccc3s2)ccc1O	27.8%
O=C(OC1CCCCC1=O)c1cccc(S(=O)(=O)NCc2ccccc2)c1 (stereo not given)	-5.3%
CC(=O)Nc1ccc(C(=O)/C=C/c2ccc[nH]2)cc1	15.7%
COc1cc(NC(=O)c2ccc(CNc3c(N4CCCC4)c(=O)c3=O)cc2)cc(OC)c1OC	8.38%
O=C(C1=C(O)C(=O)N(c2ncccn2)C1c1cccs1)c1ccco1 (stereo not given)	55% (active)
CSc1sc(C(=O)NC(=O)NCc2cccnc2)c(C)c1-c1ccon1	-5.48%
COC(OC)c1ccnc(SCc2ccccc2Cl)n1	2.7%
